Results taken from PubChem BioAssay (NCI).
Compounds without any hit were thinned out: in the full panel of roughly 83,000, 20% have a hit.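 In brief: 96-well plates, 48 h treatment, single concentration, percent growth endpoint.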 Calls of active or inactive are those of the source. How the source made its calls: active means growth percent below 10; inactive means the rest.

Assays:
Test in all cases: NCI-60 one-dose screen, 48 h (100 = growth as untreated, 0 = no growth, -100 = all killed)
NCI-H226 lung = conditions: 10 µM
NCI-H322M lung = conditions: 10 µM unless noted
HOP-62 NSCLC = conditions: 10 µM unless noted
NCI-H460 lung = conditions: 10 µM unless noted
HOP-92 NSCLC = conditions: 10 µM unless noted
A549/ATCC NSCLC = conditions: 10 µM unless noted
786-0 renal = conditions: 10 µM unless noted
COLO 205 colon = conditions: 10 µM unless noted
NCI-H522 lung = conditions: 10 µM

SMILES | growth (NCI-H226 lung) | growth (NCI-H322M lung) | growth (HOP-62 NSCLC) | growth (NCI-H460 lung) | growth (HOP-92 NSCLC) | growth (A549/ATCC NSCLC) | growth (786-0 renal) | growth (COLO 205 colon) | growth (NCI-H522 lung)
CN1CCc2cccc3c2C1Cc1ccc(O)c(O)c1-3 (stereo not given) | 80.8% (inactive) | 109% (inactive) | 87.8% (inactive) | 111% (inactive) | 106% (inactive) | 95.6% (inactive) | 86.2% (inactive) | 90.5% (inactive) | 
COc1ccc(C2CC(c3cc(OC)c(OC)c(OC)c3)=NN2c2ccc(S(N)(=O)=O)cc2)cc1 (stereo not given) | 61.9% (inactive) | 67.6% (inactive) | 67.3% (inactive) | 58.8% (inactive) | 27.8% (inactive) | 44.5% (inactive) | 66.6% (inactive) | 75.6% (inactive) | 66.9% (inactive)
Clc1ccc2c(N3CCN(c4ccnc(NC5CCCCC5)n4)CC3)ccnc2c1 | 80.7% (inactive) | 98.8% (inactive) | 51.7% (inactive) | 32% (inactive) | 40.6% (inactive) | 54.4% (inactive) | 49.4% (inactive) | -1.41% (active) | 71.3% (inactive)
COc1cc(/C=C/c2cc(/C=C/c3ccc(O)c(OC)c3)n(-c3ccccc3)n2)ccc1O | -8.19% (active) | -3.64% (active) | -67.7% (active) | 0.0675% (active) |  | 8.4% (active) | -76.7% (active) | -84.1% (active) | -30.2% (active)
COc1ccc(-c2nc(Nc3ccc(F)cc3)nc(Nc3ccc4c(c3)nc(C)n4Cc3ccccc3)n2)cc1 | 66.6% (inactive) | 82.4% (inactive) | 53.3% (inactive) | 30.3% (inactive) | 39.7% (inactive) | 32% (inactive) | 46.7% (inactive) | 28.2% (inactive) | 55.4% (inactive)
Cc1nc2cc(Nc3nc(Nc4ccc(F)cc4)nc(-c4ccc(Cl)cc4)n3)ccc2n1Cc1ccccc1 | 86.5% (inactive) | 94% (inactive) | 80.6% (inactive) | 71.1% (inactive) | 35.1% (inactive) | 57.4% (inactive) | 91% (inactive) | 61.8% (inactive) | 
COc1ccc2c(c1)c(=O)oc1c(C)c(OCC(C)=O)ccc12 | 104% (inactive) | 105% (inactive) | 118% (inactive) | 103% (inactive) |  | 85.1% (inactive) | 101% (inactive) | 128% (inactive) | 89.7% (inactive)
C[C@@H](Oc1cc(-c2cnn(C3CC4(CCCNC4)C3)c2)cnc1N)c1c(Cl)ccc(F)c1Cl (stereo not given in full) | 58.8% (inactive) | 58.9% (inactive) | 54% (inactive) | 0.489% (active) | -7.41% (active) | 16.6% (inactive) | 25.2% (inactive) | -30.9% (active) | 23.6% (inactive)
O=[N+]([O-])c1ccc(O)c2ncccc12 | 81.1% (inactive) | 31.6% (inactive) | 50.9% (inactive) | 23.2% (inactive) | 67.4% (inactive) | 46.6% (inactive) | 66.5% (inactive) | 80.5% (inactive) | 51.6% (inactive)
Cc1ccc2c(c1)c(Sc1ccc(C(=O)NO)cc1)c1n2CN(C)CC1 | -0.932% (active) | 31.1% (inactive) | 33.7% (inactive) | 7.16% (active) | 27.9% (inactive) | 1.5% (active) | 37.7% (inactive) | 14.1% (inactive) | 
COc1ccc(-c2nc3sc(C)cn3c2/C=C/C(=O)c2cc(OC)c(OC)c(OC)c2)cc1 | 76.9% (inactive) | 76.1% (inactive) | 90.1% (inactive) | 50.5% (inactive) | 46.2% (inactive) | 57.1% (inactive) | 48.2% (inactive) | 67.9% (inactive) | 37.8% (inactive)
O=C1c2cc(S(=O)(=O)O)ccc2C(=O)c2c1cccc2[N+](=O)[O-] | 111% (inactive) | 111% (inactive) | 117% (inactive) | 115% (inactive) | 110% (inactive) | 98.6% (inactive) | 101% (inactive) | 108% (inactive) | 96.6% (inactive)
COc1ccc(/C=C2\CN(Cc3cn(CCCNc4ccnc5cc(Cl)ccc45)nn3)C/C(=C\c3ccc(OC)cc3)C2=O)cc1 | 96.7% (inactive) | 80.1% (inactive) | 63.6% (inactive) | 86.3% (inactive) | 53.8% (inactive) | 65.7% (inactive) | 76.3% (inactive) | 81.6% (inactive) | 87.9% (inactive)
Cc1nc2cc(Nc3nc(NCCN)nc(Nc4ccc(F)cc4)n3)ccc2n1Cc1ccccc1 | 95.4% (inactive) | 99.7% (inactive) | 79.1% (inactive) | 82.6% (inactive) | 48.5% (inactive) | 83.9% (inactive) | 82.4% (inactive) | 82% (inactive) | 85.9% (inactive)
CC1=C(C/C=C(\C)CCC[C@H](C)CCC[C@H](C)CCCC(C)C)C(=O)c2ccccc2C1=O | 110% (inactive) | 103% (inactive) | 115% (inactive) | 114% (inactive) | 111% (inactive) | 103% (inactive) | 103% (inactive) | 110% (inactive) | 107% (inactive)
O=C(O)C[C@H](O)C[C@H](O)/C=C/c1c(C2CC2)nc2ccccc2c1-c1ccc(F)cc1 | 65.6% (inactive) | 58.1% (inactive) | 84.9% (inactive) | 94.4% (inactive) | -12% (active) | 105% (inactive) | 91.9% (inactive) | 102% (inactive) | 
O=C1/C(=C/c2ccc(F)cc2)CN(Cc2cn(CCNc3ccnc4cc(Cl)ccc34)nn2)C/C1=C\c1ccc(F)cc1 | -62.3% (active) | -0.345% (active) | -55.3% (active) | -42.8% (active) | -50.5% (active) | -31.3% (active) | -66.2% (active) | -53.4% (active) | -75.4% (active)
CON=C1C[C@]2(C[C@@H]3C[C@@H](C/C=C(\C)C[C@@H](C)/C=C/C=C4\CO[C@@H]5[C@H](O)C(C)=C[C@@H](C(=O)O3)[C@]45O)O2)O[C@H](/C(C)=C/C(C)C)[C@H]1C | 72% (inactive) | 72.1% (inactive) | 76.5% (inactive) | 39.3% (inactive) | 24.8% (inactive) | 48.7% (inactive) | 65.5% (inactive) | 59.1% (inactive) | 50.5% (inactive)
NS(=O)(=O)c1cc(Br)c2c(c1)S(=O)(=O)NCN2 | 113% (inactive) | 119% (inactive) | 113% (inactive) | 112% (inactive) | 93% (inactive) | 101% (inactive) | 106% (inactive) | 114% (inactive) | 102% (inactive)
Cc1ccc(S(=O)(=O)N(c2ccc(Cl)cc2)c2ccc(Br)cc2C(=O)O)cc1 | 97.7% (inactive) | 114% (inactive) | 105% (inactive) | 107% (inactive) |  | 105% (inactive) | 114% (inactive) | 116% (inactive) | 102% (inactive)
FCOC(C(F)(F)F)C(F)(F)F | 106% (inactive) | 97.5% (inactive) | 114% (inactive) | 111% (inactive) | 120% (inactive) | 99.1% (inactive) | 97.7% (inactive) | 117% (inactive) | 96.6% (inactive)
C[C@@H](Oc1cc(-c2cnn(C3CC4(CCNCC4)C3)c2)cnc1N)c1c(F)ccc(Cl)c1Cl | 65.5% (inactive) | 44.4% (inactive) | 28.4% (inactive) | -11.7% (active) | -18.8% (active) | -14.4% (active) | -2.08% (active) | -8.9% (active) | -0.334% (active)
CC(C)N1CCN(c2ccc(OC[C@H]3CO[C@](Cn4cncn4)(c4ccc(Cl)cc4Cl)O3)cc2)CC1 | 93.6% (inactive) | 106% (inactive) | 81% (inactive) | 103% (inactive) | 71.2% (inactive) | 89.6% (inactive) | 99.2% (inactive) | 62.9% (inactive) | 78% (inactive)
COc1cc(NC(=O)COc2ccccc2)c(C(N)=O)cc1OC | 76.5% (inactive) | 40.1% (inactive) | 30.5% (inactive) | 7.91% (active) |  | 20.5% (inactive) | 44.4% (inactive) | 8.28% (active) | -9.94% (active)
Cn1c2ccccc2c2nn(Cc3ccccc3)c(=O)nc21 | 86.6% (inactive) | 113% (inactive) | 94.2% (inactive) | 102% (inactive) |  | 105% (inactive) | 108% (inactive) | 119% (inactive) | 103% (inactive)
NC(=O)c1cc(I)ccc1NC(=O)COc1ccc(Cl)cc1Cl | 103% (inactive) | 98.5% (inactive) | 87.2% (inactive) | 103% (inactive) |  | 90.4% (inactive) | 89.9% (inactive) | 101% (inactive) | 75.7% (inactive)
Clc1ccc(Nc2ccnc(N3CCN(c4ccnc5cc(Cl)ccc45)CC3)n2)cc1 | 62.5% (inactive) | 48.6% (inactive) | 47.4% (inactive) | 48.4% (inactive) | 39.4% (inactive) | 48.6% (inactive) | 48.4% (inactive) | 46.5% (inactive) | 35.1% (inactive)
C=CC(=O)N1CC2(CCC(n3nc(-c4ccc(Oc5ccccc5)cc4)c4c(N)ncnc43)CC2)C1 | -77.7% (active) | 0.179% (active) | -2.62% (active) | -76.8% (active) | -66.4% (active) | -78.7% (active) | -87.7% (active) | -11.6% (active) | 
COc1cc(C(=O)/C=C/c2c(-c3cccs3)nc3sccn23)cc(OC)c1OC | 26.2% (inactive) | 8.06% (active) | 0.498% (active) | -27.9% (active) | -5.38% (active) | -3.26% (active) | -13.9% (active) | -49.7% (active) | -13% (active)
